“And” between values parts separate entries of the source, which are not always exact repeats. Identical values can stand only once. Inconclusive results are not listed. Some structures have more than one record in an assay (separate samples or runs), and their calls can disagree. The source made the active and inactive calls. The calls were made as follows, unless noted: active = hit-call score of the fitted dose curve at least 0.9, where 1 is the maximum; inactive = score below 0.9.
Legend:
[1] = target: human RAR-related Orphan Receptor gamma (RORg), RORC (gene 6097) (UniProt P51449); test: ATG_RORg_TRANS: Attagene TRANS-FACTORIAL HepG2 Assay for human RAR-related Orphan Receptor gamma (RORg) (AID 2283011; active = hit-call score of the fitted dose curve at least 0.9, where 1 is the maximum;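 as to AC50: potency for induction of reporter transcripts above DMSO so activators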)
Outline: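 Transient MRTU transfection of HepG2 (TRANS format, exogenous NR-Gal4 chimera). 24 h dosing. Total RNA → oligo(dT) RT → PCR → 6-FAM labelling → HpaI cut → CE. Gain vs DMSO.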

[2] = target: Retinoic acid receptor RXR-alpha (Homo sapiens) (UniProt P19793); test: ATG_RXRa_TRANS: Attagene TRANS-FACTORIAL HepG2 Assay for human Retinoid X Receptor alpha (RXRa) (AID 2283012; active = hit-call score of the fitted dose curve at least 0.9, where 1 is the maximum)
Outline: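 Chimeric NR-GAL4 trans-activation in HepG2, 24 h treatment; reporter transcripts quantified by fluorescence on capillary electrophoresis, analysed for upward change from DMSO.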

[3] = read-out: E-selectin (Homo sapiens) (UniProt P16581); test: BSK_3C_Eselectin: BioMAP Diversity Plus: 3C Assay for Eselectin Biomarker Activity (AID 2283015); conditions: primary human endothelial cells (HUVEC); actives raise or lower the signal;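 also: cell surface E-selectin protein quantified by ELISA 24 h after dosing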
Outline: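 HUVEC, 3C stimulation; compound exposure 24 h; E-selectin by ELISA; gain- or loss-of-signal fitted bidirectionally vs DMSO baseline.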

[4] = read-out: Interleukin-1 alpha (IL1a), IL1A (gene 3552); test: BSK_BE3C_IL1a: BioMAP Diversity Plus: BE3C Assay for Interleukin-1 alpha (IL1a) Biomarker Activity (AID 2283016); conditions: primary human bronchial epithelial cells; actives raise or lower the signal
Outline: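 Measured in human lung primary bronchial epithelial cells: IL-1a by ELISA at 24 h after dosing, with bidirectional fitting against DMSO.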

[5] = read-out: Monocyte Chemoattractant Protein-1 (MCP1), CCL2 (gene 6347); test: BSK_3C_MCP1: BioMAP Diversity Plus: 3C Assay for Monocyte Chemoattractant Protein-1 (MCP1) Biomarker Activity (AID 2283017); conditions: primary human endothelial cells (HUVEC); actives raise or lower the signal
Outline: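 HUVEC, 3C system; 24 h chemical exposure; MCP-1 by ELISA; bidirectional curve fit vs DMSO baseline.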

[6] = read-out: Monocyte Chemoattractant Protein-1 (MCP1), CCL2 (gene 6347); test: BSK_4H_MCP1: BioMAP Diversity Plus: 4H Assay for Monocyte Chemoattractant Protein-1 (MCP1) Biomarker Activity (AID 2283018); conditions: primary human endothelial cells (HUVEC); actives raise or lower the signal
Outline: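 Primary human umbilical vein endothelium is exposed to chemical for 24 h before MCP-1 is assayed by ELISA. Concentration-response fitted bidirectionally relative to DMSO.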

[7] = read-out: Human Leukocyte Antigen - DR isotype (HLADR), HLA-DRA (gene 3122); test: BSK_3C_HLADR: BioMAP Diversity Plus: 3C Assay for Human Leukocyte Antigen - DR isotype (HLADR) Biomarker Activity (AID 2283019); conditions: primary human endothelial cells (HUVEC); actives raise or lower the signal
Outline: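 HUVEC, 3C stimulation, 24 h post-dose; HLA-DR by ELISA; bidirectional curve fit vs DMSO baseline; gain or loss of signal scored.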

[8] = read-out: Interleukin-8 (IL8), CXCL8 (gene 3576); test: BSK_3C_IL8: BioMAP Diversity Plus: 3C Assay for Interleukin-8 (IL8) Biomarker Activity (AID 2283020); conditions: primary human endothelial cells (HUVEC); actives raise or lower the signal
Outline: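 Using DMSO-treated wells as the baseline, bidirectional curve fitting was applied to ELISA-measured IL-8 from human umbilical vein endothelial cultures sampled 24 h after compound addition.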

[9] = read-out: Monokine induced gamma interferon (MIG), CXCL9 (gene 4283); test: BSK_3C_MIG: BioMAP Diversity Plus: 3C Assay for Monokine induced gamma interferon (MIG) Biomarker Activity (AID 2283021); conditions: primary human endothelial cells (HUVEC); actives raise or lower the signal
Outline: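 ELISA-measured MIG in dosed HUVEC 3C cultures at 24 h, analysed by bidirectional fitting with DMSO defining baseline activity.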

[10] = BSK_3C_SRB: Viability Assessment in the BioMAP Diversity Plus: 3C Assay (AID 2283023); conditions: primary human endothelial cells (HUVEC);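 also: cells read 24 h after compound dosing; fitted both ways against DMSO so a hit may be signal rise or drop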
Outline: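 HUVEC, 24 h post-dose; 10% TCA fix, 0.1% SRB stain, A560 nm. Bidirectional curve fit vs DMSO negative control.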

[11] = BSK_3C_Vis: BioMAP Diversity Plus: 3C Assay for Morphology Visualization (AID 2283025); conditions: primary human endothelial cells (HUVEC);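 also: fitted both ways so gain or loss versus DMSO counts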;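 as to AC50: light microscopy image of cell morphology used as background control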
Outline: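 Light-microscopy morphology readout, 24 h exposure, human primary umbilical vein endothelium; analysed relative to DMSO with bidirectional fitting.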

[12] = read-out: Pselectin, SELP (gene 6403); test: BSK_4H_Pselectin: BioMAP Diversity Plus: 4H Assay for Pselectin Biomarker Activity (AID 2283026); conditions: primary human endothelial cells (HUVEC); actives raise or lower the signal
Outline: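 Bidirectional fits against DMSO gave the endpoint. Cells: primary human umbilical vein endothelium, chemical-treated for 24 h before ELISA detection of P-selectin.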

[13] = BSK_4H_SRB: Viability Assessment in the BioMAP Diversity Plus: 4H Assay (AID 2283027); conditions: primary human endothelial cells (HUVEC);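 also: cells exposed to compound for 24 h before staining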;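 as to AC50: curves fitted both ways versus DMSO so AC50 may be loss or gain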
Outline: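 Cytotoxicity readout: sulforhodamine B (0.1%) staining of total protein after 10% TCA fixation, measured at 560 nm in human umbilical vein endothelium at 24 h. DMSO set the baseline; fitting was bidirectional.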

[14] = BSK_BE3C_SRB: Viability Assessment in the BioMAP Diversity Plus: BE3C Assay (AID 2283028); conditions: primary human bronchial epithelial cells
Outline: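 Primary human bronchial epithelium; chemical dosing, 24 h; 10% TCA fix, 0.1% SRB stain, A560; bidirectional fit vs DMSO baseline.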

[15] = read-out: Thrombomodulin, THBD (gene 7056); test: BSK_3C_Thrombomodulin: BioMAP Diversity Plus: 3C Assay for Thrombomodulin Biomarker Activity (AID 2283029); conditions: primary human endothelial cells (HUVEC); actives raise or lower the signal
Outline: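 In a multiplexed primary-cell system, human umbilical vein endothelium received chemical and was assayed 24 h later for thrombomodulin by ELISA. Parallel cultures were SRB-stained (0.1% SRB after 10% TCA fixation, read at 560 nm) to flag cytotoxicity.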

[16] = read-out: Urokinase-type plasminogen activator receptor (uPAR), PLAUR (gene 5329); test: BSK_4H_uPAR: BioMAP Diversity Plus: 4H Assay for Urokinase-type plasminogen activator receptor (uPAR) Biomarker Activity (AID 2283030); conditions: primary human endothelial cells (HUVEC); actives raise or lower the signal
Outline: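 HUVEC, 24 h post-dose; uPAR by ELISA; bidirectional fit vs DMSO baseline.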

[17] = target: human Retinoid X Receptor beta (RXRb), RXRB (gene 6257) (UniProt P28702); test: ATG_RXRb_TRANS: Attagene TRANS-FACTORIAL HepG2 Assay for human Retinoid X Receptor beta (RXRb) (AID 2283013; active = hit-call score of the fitted dose curve at least 0.9, where 1 is the maximum)
Outline: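 After a 24 h incubation with test chemical, transfected HepG2 cells carrying NR-Gal4 fusions and GAL4-UAS reporter transcription units yield RNA whose reporter cDNA is FAM-labelled, HpaI-cut and sized by capillary electrophoresis; increases over DMSO are scored.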

[18] = target: human Vitamin D Receptor (VDR), VDR (gene 7421) (UniProt P11473); test: ATG_VDR_TRANS: Attagene TRANS-FACTORIAL HepG2 Assay for human Vitamin D Receptor (VDR) (AID 2283022; active = hit-call score of the fitted dose curve at least 0.9, where 1 is the maximum)
Outline: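 RT-PCR/capillary electrophoresis read-out of reporter mRNA induction in transiently transfected HepG2; 24 h dosing; chimeric NR-Gal4 (TRANS format); gain-of-signal fit against DMSO baseline.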

[19] = read-out: Matrix Metallopeptidase 1 (MMP1), MMP1 (gene 4312); test: BSK_BE3C_MMP1: BioMAP Diversity Plus: BE3C Assay for Matrix Metallopeptidase 1 (MMP1) Biomarker Activity (AID 2283024); conditions: primary human bronchial epithelial cells; actives raise or lower the signal
Outline: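 In this multiplexed primary-cell system, human bronchial epithelium received chemicals for 24 h before an ELISA for MMP1. Values reflect bidirectional fits normalised to the DMSO baseline.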

Measured: AC50

Chain of human Vitamin D Receptor (VDR), VDR (gene 7421) (P11473 whole entry, looked up, the tested form may be a part): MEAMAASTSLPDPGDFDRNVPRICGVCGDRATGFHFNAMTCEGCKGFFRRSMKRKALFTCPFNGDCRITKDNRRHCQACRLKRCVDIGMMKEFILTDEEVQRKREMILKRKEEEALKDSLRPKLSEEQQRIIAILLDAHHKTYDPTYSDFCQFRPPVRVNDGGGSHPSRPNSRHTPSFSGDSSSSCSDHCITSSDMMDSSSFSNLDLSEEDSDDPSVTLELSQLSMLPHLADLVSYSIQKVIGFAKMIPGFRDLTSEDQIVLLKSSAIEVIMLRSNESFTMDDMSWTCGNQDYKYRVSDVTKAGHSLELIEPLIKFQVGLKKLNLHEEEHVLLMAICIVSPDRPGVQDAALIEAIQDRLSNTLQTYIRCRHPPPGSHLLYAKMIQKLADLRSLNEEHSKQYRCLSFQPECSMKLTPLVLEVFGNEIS
Chain of E-selectin (Homo sapiens) (P16581 whole entry, looked up): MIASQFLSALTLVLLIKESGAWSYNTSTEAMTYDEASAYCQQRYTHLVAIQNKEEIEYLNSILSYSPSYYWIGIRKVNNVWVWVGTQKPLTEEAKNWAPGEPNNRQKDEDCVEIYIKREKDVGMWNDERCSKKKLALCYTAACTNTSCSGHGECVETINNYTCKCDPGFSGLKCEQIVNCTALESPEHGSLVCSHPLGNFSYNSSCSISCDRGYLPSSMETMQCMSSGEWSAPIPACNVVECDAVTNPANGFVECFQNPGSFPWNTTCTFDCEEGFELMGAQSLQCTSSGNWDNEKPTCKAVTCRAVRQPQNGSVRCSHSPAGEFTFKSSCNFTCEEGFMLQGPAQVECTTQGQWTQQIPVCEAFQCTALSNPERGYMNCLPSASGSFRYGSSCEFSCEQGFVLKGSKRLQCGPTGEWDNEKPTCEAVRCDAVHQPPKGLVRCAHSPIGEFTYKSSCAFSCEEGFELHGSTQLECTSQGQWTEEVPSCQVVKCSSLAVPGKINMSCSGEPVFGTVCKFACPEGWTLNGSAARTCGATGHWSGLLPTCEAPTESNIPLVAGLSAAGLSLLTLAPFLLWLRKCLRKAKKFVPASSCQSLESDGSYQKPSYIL
Chain of human Retinoid X Receptor beta (RXRb), RXRB (gene 6257) (P28702 whole entry, looked up, the tested form may be a part): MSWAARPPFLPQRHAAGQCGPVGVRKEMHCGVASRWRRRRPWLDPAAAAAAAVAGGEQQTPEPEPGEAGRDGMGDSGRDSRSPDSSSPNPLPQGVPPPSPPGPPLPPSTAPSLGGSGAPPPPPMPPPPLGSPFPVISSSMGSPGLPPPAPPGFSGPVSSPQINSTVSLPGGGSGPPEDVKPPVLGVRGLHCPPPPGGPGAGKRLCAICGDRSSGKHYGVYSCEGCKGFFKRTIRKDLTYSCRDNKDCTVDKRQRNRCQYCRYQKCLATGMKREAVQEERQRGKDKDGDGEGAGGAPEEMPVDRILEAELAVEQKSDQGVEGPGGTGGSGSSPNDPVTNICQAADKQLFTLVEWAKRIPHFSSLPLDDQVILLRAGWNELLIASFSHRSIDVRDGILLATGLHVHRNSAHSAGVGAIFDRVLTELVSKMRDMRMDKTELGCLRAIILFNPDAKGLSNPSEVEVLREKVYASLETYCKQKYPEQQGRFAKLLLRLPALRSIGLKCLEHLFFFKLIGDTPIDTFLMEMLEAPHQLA
Chain of Retinoic acid receptor RXR-alpha (Homo sapiens) (P19793 whole entry, looked up, the tested form may be a part): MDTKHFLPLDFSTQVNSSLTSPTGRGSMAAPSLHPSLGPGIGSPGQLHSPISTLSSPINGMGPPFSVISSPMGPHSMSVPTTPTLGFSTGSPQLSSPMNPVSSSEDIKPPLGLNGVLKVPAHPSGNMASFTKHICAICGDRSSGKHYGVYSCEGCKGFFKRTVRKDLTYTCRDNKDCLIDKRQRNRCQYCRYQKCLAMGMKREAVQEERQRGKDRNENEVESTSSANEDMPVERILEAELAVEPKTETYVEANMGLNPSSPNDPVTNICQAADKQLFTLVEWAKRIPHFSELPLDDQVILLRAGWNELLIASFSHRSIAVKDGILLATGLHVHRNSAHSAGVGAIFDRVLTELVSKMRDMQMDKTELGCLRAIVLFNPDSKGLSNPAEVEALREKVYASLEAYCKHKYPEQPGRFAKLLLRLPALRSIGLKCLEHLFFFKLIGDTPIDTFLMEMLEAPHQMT
Chain of human RAR-related Orphan Receptor gamma (RORg), RORC (gene 6097) (P51449 whole entry, looked up, the tested form may be a part): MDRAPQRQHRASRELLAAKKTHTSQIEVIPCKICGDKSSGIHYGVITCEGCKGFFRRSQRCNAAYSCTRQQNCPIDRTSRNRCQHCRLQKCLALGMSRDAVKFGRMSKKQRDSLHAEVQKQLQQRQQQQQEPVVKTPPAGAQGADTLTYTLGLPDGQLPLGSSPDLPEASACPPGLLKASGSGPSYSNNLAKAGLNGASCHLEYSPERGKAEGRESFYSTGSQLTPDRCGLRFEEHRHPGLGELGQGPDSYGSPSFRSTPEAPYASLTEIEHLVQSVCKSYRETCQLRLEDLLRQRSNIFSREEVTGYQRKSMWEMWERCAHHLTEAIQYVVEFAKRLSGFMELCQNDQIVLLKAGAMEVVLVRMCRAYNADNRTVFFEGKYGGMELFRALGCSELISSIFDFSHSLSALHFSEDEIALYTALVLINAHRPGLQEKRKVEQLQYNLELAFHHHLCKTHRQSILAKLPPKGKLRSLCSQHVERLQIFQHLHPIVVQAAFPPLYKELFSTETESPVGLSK

Oc1ccccc1
not listed: [17] | [18] | [19]
inactive: all other assays above

O=c1c(-c2ccc(O)cc2)coc2cc(O)cc(O)c12
active: [1] 26.5 µM | [17] 25.2 µM and 27.2 µM | [5] 25.3 µM | [6] 8.42 µM | [7] 21.1 µM | [10] 25.8 µM | [19] 15.3 µM | [11] 39 µM | [12] 17.1 µM | [13] 14.7 µM | [16] 14.1 µM
inactive: [1] | [2] | [17] | [3] | [9] | [18] | [14] | [15]

CC(O)CC(C)(C)O (stereo not drawn)
not listed: [19]
inactive: all other assays above

O=C1CCC(C2CCCCC2)CC1
active: [19] 12.6 µM
inactive: all other assays above

CCO[Si](CCCNC(N)=O)(OCC)OCC
not listed: [19]
inactive: all other assays above

O=C1O[C@H]([C@@H](O)CO)C(O)=C1O
inactive: [1] | [2] | [17] | [3] | [4] | [5] | [6] | [7] | [8] | [10] | [11] | [12] | [13] | [14] | [15] | [16]
active: [2] 26.6 µM | [17] 35.9 µM

Source: PubChem BioAssay (EPA / NIEHS)
